The values below come from PubChem BioAssay.

The source made the active and inactive calls.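 The calls were made as follows, unless noted: active = compound raises GLP1 secretion from the human gut endocrine cells, with no numeric limit stated; inactive = the rest.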

Assay [1] can be described thus: Wnt pathway potentiators raising nuclear beta-catenin – imaging, WNT3A-conditioned medium, mouse C2C12, NPC library, primary screen (AID 1117326; in the data active = nuclear beta-catenin stimulation mostly above about 4.2%, no sharp cut-off; inactive = mostly below about 10%). To be noted: stronger effect = higher value.
Assay [2] is described as follows: stimulators of insulin release from INS-1E, primary screen, cell-based, 5 mM glucose, NPC library (AID 1117329;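 active = compound raises insulin release from rat beta cells at 5 mM glucose, no numeric limit stated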). To be noted: rat INS-1E insulin secretion, at 10 µM, stronger effect = higher value.
Assay [3] is described as follows: growth inhibition of GSK3B-pretreated HCT116 cells – cell-based, CellTiter-Glo, 0.2 to 20 µM (AID 1117336;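 active = compounds lowering colon cancer cell viability after pretreatment blocking the GSK3B kinase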). To be noted: HCT116 viability after GSK3B inhibitor, at 20 µM, stronger effect = higher value. A general note: ATP-based viability assays read luminescence as a measure of living cells.
Assay [4] can be described thus: inhibition of endothelial tube formation, primary screen, imaging, VEGF stimulated, CD31 staining, tube area, NPC library (AID 1117340;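 active = compound that reduces growth-factor-driven endothelial tube area in a mixed cell culture, no cutoff stated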). To be noted: VEGF-stimulated ADSC/ECFC co-culture, at 10 µM, stronger effect = higher value.
The nature of assay [5]: GLP1 release stimulators, primary, NCI-H716, NPC library (AID 1117341). To be noted: NCI-H716 cells, at 10 µM, stronger effect = higher value.
Assay [6] is described as follows: HCT116 colon cancer cell growth inhibition, primary screen, CellTiter-Glo luminescence, NPC library (AID 1117342;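 active = compounds that lower survival of HCT116 colon cancer cells in the luminescence readout, no numeric limit stated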). To be noted: at 20 µM (top of the series).
Assay [7] is described as follows: reduced SW480 viability measured with CellTiter-Glo, NPC library, primary (AID 1117343;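 active = compounds that lower viability of the colon cancer cells in the luminescence readout, with no numeric limit stated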). To be noted: CellTiter-Glo luminescence; at 20 µM (top of the series) unless noted.
Assay [8] can be described thus: NPC library primary testing for decreased DLD-1 cell viability via CellTiter-Glo (AID 1117346;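 active = compounds that lower survival of DLD-1 colon cancer cells in the luminescence readout, no cutoff given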). To be noted: DLD-1 viability, CellTiter-Glo luminescence; at 20 µM (top of the series).
The nature of assay [9]: EMT-state selective cytotoxicity in co-culture – imaging, PC-3E GFP, TEM4-18 mCherry, primary screen (AID 1345086;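 active = compounds killing one labelled cell type while sparing the other, by normalised counts and ratio limits, not self-fluorescent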;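 as to all read-outs here: cells exposed to compound for 72 h before imaging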;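 as to red/green cell ratio (normalised): normalised mesenchymal count divided by normalised epithelial count so high means epithelial killing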). To be noted: PC-3E GFP / TEM4-18 mCherry co-culture, imaging cell counts, at 1 µM; for red/green cell ratio (normalised): actives lie on both sides, counts scaled to control wells, 1 = unselective.
Assay [10] is described as follows: viability loss with induced miR-34 in A549 – imaging, A549 dox-inducible miR-34, nuclei and caspase counts, primary screen (AID 1347080;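 active = compounds whose cell count with miR-34 switched on is under 0.7 times the count with it off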). To be noted: A549 miR-34 inducible, Hoechst nuclei count, 48 h.
Assay [11] concerns the target NAD(+) hydrolase SARM1 (Homo sapiens) (UniProt Q6SZW1). Description: blocking NAD cleavage by SARM1 SAM-TIR – cell lysate, NAD-Glo luminescence (AID 1508614;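 active = compound whose remaining NAD level is above about 45 nM, limit read from the data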;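 also: higher remaining NAD means stronger inhibition of SARM1 NADase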). To be noted: SAM-TIR HEK293T lysate NADase, at 1 µM, stronger effect = higher value.
Assay [12] can be described thus: compounds altering viability of human ES cells (AID 493140; call rule not given here;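 also: cells exposed to compounds for four days before counting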). To be noted: human embryonic stem cell survival screen; stronger effect = higher value.
Assay [13] is described as follows: P. berghei load reduction in hepatocytes – cell-based, HepG2, luciferase luminescence, HepG2 viability, primary screen (AID 624349; in the data active = parasite load remaining mostly below about 12%, no sharp cut-off; inactive = mostly above about 10%;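 also: 100% = mean of DMSO negative control wells on the same plate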). To be noted: P. berghei liver stage in HepG2, luciferase luminescence, concentration not given here; parasite load remaining: stronger effect = lower value; viability: measured here: HepG2 viability without parasites.
The nature of assay [14]: MELAS cybrid and Rieske KO viability enhancers – cell-based, MELAS cybrids, Rieske KO mouse fibroblasts, CellTiter-Glo, primary screen (AID 1508586;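 active = mean z-score across replicates of 1.96 or higher in either the MELAS or the Rieske mutant cell line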;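 also: z relative to plate mean and SD of compound and empty wells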). To be noted: low glucose.
The mark [15] stands for this setting: measured here: epithelial PC-3E GFP cell survival.
[16] abbreviates: measured here: mesenchymal TEM4-18 mCherry cell survival.
Where [17] appears, read: stronger effect = lower value, cell number ratio, induced over uninduced.
Where [18] appears, read: measured here: relative caspase fold change +Dox/-Dox.
The mark [19] stands for this setting: measured here: total cells with miR-34 induction, stronger effect = lower value.
[20] abbreviates: measured here: total cells without miR-34 induction.

Sequence of NAD(+) hydrolase SARM1 (Homo sapiens) (Q6SZW1 whole entry, looked up): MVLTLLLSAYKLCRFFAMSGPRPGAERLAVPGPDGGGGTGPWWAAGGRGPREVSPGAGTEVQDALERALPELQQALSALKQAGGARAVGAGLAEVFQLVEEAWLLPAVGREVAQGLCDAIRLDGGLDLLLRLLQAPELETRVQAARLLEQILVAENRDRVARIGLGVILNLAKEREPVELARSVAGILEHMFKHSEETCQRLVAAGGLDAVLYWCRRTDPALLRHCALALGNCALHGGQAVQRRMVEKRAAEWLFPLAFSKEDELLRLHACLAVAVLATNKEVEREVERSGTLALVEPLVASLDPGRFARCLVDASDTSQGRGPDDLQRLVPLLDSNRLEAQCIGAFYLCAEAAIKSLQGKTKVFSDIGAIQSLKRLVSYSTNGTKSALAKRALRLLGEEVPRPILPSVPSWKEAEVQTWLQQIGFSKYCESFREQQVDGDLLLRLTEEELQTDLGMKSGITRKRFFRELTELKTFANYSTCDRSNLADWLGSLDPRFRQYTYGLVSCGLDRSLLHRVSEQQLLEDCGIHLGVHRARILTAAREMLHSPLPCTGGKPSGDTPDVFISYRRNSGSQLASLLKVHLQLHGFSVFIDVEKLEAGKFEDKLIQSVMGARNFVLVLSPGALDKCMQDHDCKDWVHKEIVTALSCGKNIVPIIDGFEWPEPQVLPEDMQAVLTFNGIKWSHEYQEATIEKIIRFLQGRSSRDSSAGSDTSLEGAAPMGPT

`[O-][n+]1cccc(CO)c1`: the nuclear beta-catenin stimulation in [1] (at 10 µM) is -0.4% (inactive); in [1] (stimulation, at 2 µM) it was 0.6%. Further, the insulin secretion stimulation in assay [2] was 2.1% (inactive). Besides, the viability decrease in assay [3] was -35% (inactive). In addition, the tube area decrease in [4] was 18.7% (inactive). Besides, the GLP1 secretion stimulation in assay [5] was -4.1% (inactive). The inhibition of viability in [6] was 1.43% (inactive). Moreover, the viability decrease (inhibition) in assay [7] was -11.9% (inactive); in [8] it was -6% (inactive). Moreover, the red/green cell ratio (normalised) in assay [9] was 0.9 (inactive). Also, the normalised cell number in [9] (setting [15]) stood at 1.13; in assay [9] (setting [16]), 1.02. Moreover, the fold change in assay [10] (setting [17]) was 0.861 (inactive); in [10] (setting [18]) it was 0.917. The cell count in assay [10] (setting [19]) worked out at 7710; in assay [10] (setting [20]), 8950. Moreover, in assay [11], the remaining NAD is 10 nM (inactive).
With `C[C@H](O)C(=O)Nc1c(I)c(C(=O)NC(CO)CO)c(I)c(C(=O)NC(CO)CO)c1I`, the survival in assay [12] was 3.75 (inactive). The parasite load remaining in assay [13] is 99% (inactive). In assay [13], the viability (usually a read-out of living cells in per cent, often relative to untreated cells) was 105%. Also, the nuclear beta-catenin stimulation in assay [1] (at 10 µM) is -2.7% (inactive); in assay [1] (stimulation, at 2 µM) it was 2.4%. In assay [2], the insulin secretion stimulation is 3.4% (inactive). The viability decrease in assay [3] was 0.8% (inactive). In addition, the tube area decrease in [4] was -18.2% (inactive). In addition, in assay [5], the GLP1 secretion stimulation is 0.1% (inactive). Also, the inhibition of viability in assay [6] was -1.3% (inactive). Also, the viability decrease (inhibition) in assay [7] is 15% (inactive); in assay [8], -3.1% (inactive). Further, the red/green cell ratio (normalised) in assay [9] was 1.21 (inactive). Moreover, the normalised cell number in assay [9] (setting [15]) came to 0.98; in assay [9] (setting [16]), 1.18. In addition, the fold change in [10] (setting [17]) was 0.849 (inactive); in [10] (setting [18]), 2.22. Further, the cell count in [10] (setting [19]) was 8600; in [10] (setting [20]), 10100. In addition, the z-score in assay [14] (MELAS cybrid survival, CellTiter-Glo 48 h, stronger effect = higher value) was -0.551 (inactive); in assay [14] (Rieske KO mouse fibroblast survival, CellTiter-Glo 72 h) it was -0.888.
For `COc1cc(/C=C/C(N)=O)cc(OC)c1OC`, the nuclear beta-catenin stimulation in assay [1] (at 10 µM) is 1.1% (inactive); in assay [1] (stimulation, at 2 µM), 0.6%. The insulin secretion stimulation in [2] is 0.8% (inactive). Besides, the viability decrease in [3] was -4.6% (inactive). Moreover, the tube area decrease in [4] was 11.9% (inactive). For the same compound, the GLP1 secretion stimulation in [5] is 0.1% (inactive). Moreover, the inhibition of viability in assay [6] was -6% (inactive). The viability decrease (inhibition) in assay [7] is 6.6% (inactive); in assay [8] it was 4.6% (inactive). Further, the red/green cell ratio (normalised) in [9] is 0.8 (inactive). Also, the normalised cell number was 1.28 in [9] (setting [15]) and 1.03 in [9] (setting [16]). For the same compound, the fold change in [10] (setting [17]) was 0.933 (inactive); in assay [10] (setting [18]), 0.864. The results for the cell count in assay [10] (setting [19]) and in [10] (setting [20]) were 8570 and 9180, respectively. Besides, in assay [11], the remaining NAD is 10 nM (inactive).
In the case of `CN1C(=O)CC(C)(c2ccccc2)C1=O` (centres undefined), the nuclear beta-catenin stimulation in assay [1] (at 10 µM) was 2.5% (inactive); in [1] (stimulation, at 2 µM), 2%. Moreover, in assay [2], the insulin secretion stimulation is -0.7% (inactive). In assay [3], the viability decrease was -2.5% (inactive). Also, the tube area decrease in assay [4] is -16.2% (inactive). The GLP1 secretion stimulation in assay [5] was 2.6% (inactive). Moreover, the inhibition of viability in assay [6] was 8.7% (inactive). Besides, the viability decrease (inhibition) in [7] is 19.6% (inactive); in assay [8] it was -5.25% (inactive). For the same compound, in assay [9], the red/green cell ratio (normalised) is 1.03 (inactive). The normalised cell number in [9] (setting [15]) is 0.99; in assay [9] (setting [16]), 1.02. Moreover, the fold change in assay [10] (setting [17]) is 0.901 (inactive); in assay [10] (setting [18]), 0.963. Also, the cell count in [10] (setting [19]) turned out to be 8480; in assay [10] (setting [20]), 9410. The remaining NAD in [11] was 10 nM (inactive).
As for `CC(=O)N(CC(O)CO)c1c(I)c(C(=O)NCCO)c(I)c(C(=O)NCC(O)CO)c1I` (centres undefined), the nuclear beta-catenin stimulation was 9.8% (inactive) in assay [1] (at 10 µM) and 0.7% in assay [1] (stimulation, at 2 µM). In addition, the insulin secretion stimulation in [2] is 0.3% (inactive). The viability decrease in assay [3] is -3.3% (inactive). In addition, in [4], the tube area decrease is 1.4% (inactive). Further, in assay [5], the GLP1 secretion stimulation is 2.4% (inactive). In assay [6], the inhibition of viability is -3.1% (inactive). Further, the viability decrease (inhibition) in assay [7] was -2.5% (active); in [8], 0.4% (inactive). The red/green cell ratio (normalised) in [9] was 0.83 (inactive). The normalised cell number in [9] (setting [15]) amounted to 1.22; in assay [9] (setting [16]) it was 1.02. Moreover, the fold change in [10] (setting [17]) was 0.937 (inactive); in assay [10] (setting [18]) it was 0.945. For the same compound, the cell count in assay [10] (setting [19]) was 9070; in assay [10] (setting [20]), 9680. Further, in assay [11], the remaining NAD was 10 nM (inactive).
